Here are results for 40 compounds from PubChem BioAssay (Tox21).

“And” between values parts separate entries of the source, which are not always exact repeats. Equal values may be shown once. Inconclusive results are not listed. Where a call stands in place of a potency, no number is given. More than one record can exist for a structure, and the calls need not agree. The source made the active and inactive calls. The call rests on the fitted dose curve; in most records, active means well fitted cell-killing curve with a large enough effect in the repeat runs; inconclusive means weak or mixed curves; inactive means no such curve, though single readings can be large or run the other way.
Potency means the concentration at half of the fitted maximal effect.

The assay in a line: qHTS assay for identifying genotoxic compounds that show differential cytotoxicity against isogenic chicken DT40 cell lines with known DNA damage response pathways - Rad54/Ku70 mutant cell line (AID 743015). Further: nearly all actives have a fitted effect of over 60% in size. The following applies: DT40 Rad54/Ku70 mutant viability, CellTiter-Glo, 40 h; series mostly up to 66.8 µM. The source says:
National Center for Advancing Translational Sciences [NCATS]
NIH Chemical Genomics Center [NCGC]
U.S. Environmental Protection Agency [EPA]
National Institutes of Environmental Health Sciences [NIEHS]
National Toxicology Program [NTP]
U.S. Food and Drug Administration [FDA]
DNA repair pathways play a critical role in cellular homeostasis by repairing DNA damage induced by endogenous processes and xenobiotics. Isogenic chicken DT40 cell lines deficient in different DNA repair pathways can be used to identify genotoxic compounds and aid in characterizing the nature of the DNA damage induced. Two DNA repair-deficient cell lines with disrupted genes, Rad54/Ku70 or Rev3, were used to screen the Tox21 10K compound library. Possible genotoxicity was based on the presence of a significant increase in cytotoxicity in one or more of the DNA repair-deficient cell lines compared to that observed in the parental DNA repair-proficient cell line. CellTiter Glo viability assay (Promega, Madison, WI) was used to measure cell viability in these cells after compound treatment. This assay includes the data from the Rad54/Ku70 mutant cell line.
Tox21 Assay Protocol Summary:
300 DT40 mutant cells in 5 uL/well were dispensed into white, solid-bottom 1536-well plates using a Multidrop Combi (ThermoFisher Scientific, Waltham, MA) dispenser. After the assay plates were incubated at 37 C/5% CO2 for approximately 0.5 hour, 23 nL of compounds dissolved in DMSO, positive controls or DMSO only was transferred into the assay plate by a pintool work station (Kalypsys, San Diego, CA). The assay plates were incubated at 37 C/5% CO2 for 40 hours. After 5 uL per well of CellTiter-Glo reagent was added into each well of the assay plates, the plates were incubated for 30 min at room temperature and the luminescence intensity of the plates was measured using a ViewLux (PerkinElmer, Shelton, CT) plate reader.
On the technique in general: qHTS replaces the single test concentration by a dilution series.
For `O=C1c2ccccc2C(=O)N1SC(Cl)(Cl)Cl`, the Potency was 135 nM (active) and 154 nM (active). The value for `CC(=O)NNc1ccccc1` was 1.71 µM (active); that for `[Cl-].[Cl-].[Hg+2]` was 1.68 µM (active) and 1.36 µM (active) and 217 nM (active); that for `CC[N+]1(CCOC(=O)C(O)(c2ccccc2)c2ccccc2)CCCCC1` was “inactive”. Consider `CC(C)(C)CC(C)(C)c1ccc(O)cc1`, for which the Potency was 27.3 µM (active). The value for `CC(C)c1ccc(OP(=O)(Oc2ccc(C(C)C)cc2)Oc2ccc(C(C)C)cc2)cc1` was 69.1 µM (active) and 54.5 µM (active) and 21.7 µM (active); that for `CCNC(=O)NC(=O)/C(C#N)=N/OC` was “inactive”. The same measure for `CCCCCBr`: “inactive”; for `CCCC[N+](CCCC)(CCCC)CCCC`: 2.43 µM (active); for `O=C(CCl)CCl`: “inactive and 686 nM (active)”. For `Cc1cnc(C2=NC(C)(C(C)C)C(=O)N2)c(C(=O)O)c1` (stereo not given), the Potency entry is “inactive”. Take `Clc1ccccc1`: the Potency result is “inactive”. The same measure for `C[C@H]1O[C@H](OC2[C@@H](O)[C@@H](O)C(O)[C@H](O)[C@H]2O)[C@@H](N)C[C@@H]1N=C(N)C(=O)O` (stereo not given in full): “inactive”; for `c1ccc2c(c1)-c1cccc3cccc-2c13`: “inactive”; for `COC(=O)C1(O)c2ccccc2-c2ccccc21`: “inactive”.

Regarding `CCCN(CCOc1c(Cl)cc(Cl)cc1Cl)C(=O)n1ccnc1`, the Potency was 49.6 µM (active) and 27.3 µM (active). For `OCC1CO1` (stereo not given), the Potency entry is “inactive”.

As for `CCCCCCCCCCCCCCCl`, the Potency entry was “inactive”.

As to `CCN(C(C)=O)c1cccc(-c2ccnc3c(C#N)cnn23)c1`, the Potency entry was “inactive”. For the compound `O=C(O)C(Cl)(Cl)Br`, the Potency entry was “inactive”. The value for `C=CCOC(=O)C(C)(C)OC(=O)c1cc(-n2c(=O)cc(C(F)(F)F)n(C)c2=O)ccc1Cl` was 60 µM (active); that for `Cc1ccc(N)c(C)c1` was “inactive”.

Regarding `CCCCCCCCCCCCN=C(N)N`, the Potency was 1.06 µM (active).

Regarding `N#CC(C#N)=Cc1ccc(O)c(O)c1`, the Potency is 26.6 µM (active). The value for `CCCCNC(=O)OCC#CI` was 2.72 µM (active) and 969 nM (active); that for `CCSCc1ccccc1OC(=O)NC` was “inactive”; that for `ClCc1ccccc1Cl` was “inactive”. The same measure for `CN[C@@H](C)[C@H](O)c1ccccc1`: “inactive”. The value for `CC(C)(C)OOC(C)(C)CCC(C)(C)OOC(C)(C)C` was “inactive”.

`SCc1ccccc1`: the Potency entry was “inactive”.

As to `C=CCc1ccccc1O`, the Potency result was “inactive”. In the case of `CCOC(=O)C1OC1(C)c1ccccc1` (stereo not given), the Potency entry was “inactive”. The value for `O=[N+]([O-])c1cc(Cl)c(Cl)cc1Cl` was “inactive”; that for `CC(Cl)C(=O)O` (stereo not given) was “inactive”; that for `Clc1ccc2ccccc2c1` was “inactive”. The same measure for `Oc1cccc(Cl)c1`: “inactive”; for `CCC(C)Cl` (stereo not given): “inactive”. The value for `C1CS1` was “inactive”; that for `CON(C)C(=O)Nc1ccc(Cl)cc1` was “inactive”.

With `O=C(O)C(F)(F)C(F)(F)C(F)(F)C(F)(F)C(F)(F)F`, the Potency result was “inactive”.
